Reference: PubChem BioAssay
Records with an inconclusive call do not appear. Activity calls are given as the source filed them.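 How the source made its calls, unless noted: active means inhibition over a set limit, the all-compound mean plus 3 SD, in both replicate runs; inconclusive means over that limit in just one replicate run; inactive means at or under that limit in both runs.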

Assays:
[1] = Her2 expression decrease, cell viability multiplex – SKBR3 breast tumor cells, AlphaScreen, ATP viability, primary screen (AID 461;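 active means Her2 level under about 52% in both replicate screens, with viability over 70% of control, limit read from the data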;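 on Her2 level: lower value means less Her2 protein in the cells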;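 on viability: percent of carrier control wells set as 100% viability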); conditions: SKBR3 Her2 protein level, 18-24 h, measured here: SKBR3 viability, ATP luminescence, at 10 µM
[2] = target: Receptor tyrosine-protein kinase erbB-2 (Homo sapiens) (UniProt P04626); test: as above; conditions: 18-24 h, at 10 µM, stronger effect = lower value
Sequence of Receptor tyrosine-protein kinase erbB-2 (Homo sapiens) (P04626 whole entry, looked up): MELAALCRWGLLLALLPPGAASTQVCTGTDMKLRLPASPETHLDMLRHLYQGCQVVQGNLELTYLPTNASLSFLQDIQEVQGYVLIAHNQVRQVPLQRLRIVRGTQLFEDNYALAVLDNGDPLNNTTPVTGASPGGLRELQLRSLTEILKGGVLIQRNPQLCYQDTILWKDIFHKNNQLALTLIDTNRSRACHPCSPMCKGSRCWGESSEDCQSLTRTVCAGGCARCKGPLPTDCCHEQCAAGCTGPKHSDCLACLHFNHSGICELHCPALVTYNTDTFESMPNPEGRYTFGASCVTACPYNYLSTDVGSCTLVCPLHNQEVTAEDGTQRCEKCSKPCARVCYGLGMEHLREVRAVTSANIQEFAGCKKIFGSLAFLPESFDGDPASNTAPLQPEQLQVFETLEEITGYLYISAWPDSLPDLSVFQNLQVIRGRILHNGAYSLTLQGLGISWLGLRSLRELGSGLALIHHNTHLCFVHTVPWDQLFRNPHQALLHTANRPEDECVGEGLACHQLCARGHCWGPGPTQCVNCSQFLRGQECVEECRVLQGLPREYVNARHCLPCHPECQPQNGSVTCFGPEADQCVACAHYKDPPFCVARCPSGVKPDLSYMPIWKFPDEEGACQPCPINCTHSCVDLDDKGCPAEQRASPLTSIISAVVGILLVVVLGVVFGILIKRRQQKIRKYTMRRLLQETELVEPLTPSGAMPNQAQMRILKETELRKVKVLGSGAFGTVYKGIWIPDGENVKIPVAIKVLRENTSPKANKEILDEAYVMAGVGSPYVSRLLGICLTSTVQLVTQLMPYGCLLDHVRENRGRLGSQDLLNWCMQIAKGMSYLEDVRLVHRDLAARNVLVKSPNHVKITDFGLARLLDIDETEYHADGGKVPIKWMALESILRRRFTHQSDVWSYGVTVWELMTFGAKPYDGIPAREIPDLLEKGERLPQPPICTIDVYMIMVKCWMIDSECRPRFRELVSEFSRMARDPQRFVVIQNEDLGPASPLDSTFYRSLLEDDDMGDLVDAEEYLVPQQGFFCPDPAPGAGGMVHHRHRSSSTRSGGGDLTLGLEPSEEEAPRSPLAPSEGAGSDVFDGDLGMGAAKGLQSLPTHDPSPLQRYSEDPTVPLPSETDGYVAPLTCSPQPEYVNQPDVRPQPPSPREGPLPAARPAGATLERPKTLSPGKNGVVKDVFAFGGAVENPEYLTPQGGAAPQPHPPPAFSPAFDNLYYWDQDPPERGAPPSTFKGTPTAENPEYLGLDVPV

[3] = reduced viability of SK-BR-3 breast cancer cells – cell-based, 24 h, human, pilot screen (AID 572;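 active means viability at or below 10% of carrier control in both of two separate runs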;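 further: compound exposure lasted between 18 and 24 h rather than exactly 24 h; 100% = carrier-treated control wells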); conditions: SK-BR-3 viability, CellTiter-Glo luminescence, at 10 µM, stronger effect = lower value
[4] = HUVEC growth inhibition – cell-based, human, primary screen (AID 575;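 active means viability at or below 30% in both replicate assays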;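 further: 100% = median of untreated cell wells with 0.1% DMSO on each plate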); conditions: HUVEC proliferation, CellTiter-Glo luminescence, 72 h; at 10 µM; stronger effect = lower value
[5] = H69AR cell proliferation blockers – human, duplicate replicates, primary screen (AID 580;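 active means viability at or under a set limit in both replicates, limit being median viability minus 3 SD, cut at about 48% in these data, passing the limit was not always enough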;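 further: 100% = mean luminescence of untreated wells and 0% = no signal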); conditions: H69AR lung tumor cells viability, ATP luminescence, 72 h; at 10 µM; stronger effect = lower value
[6] = MRP1 drug-resistance reversers in H69AR cells – cell-based, doxorubicin co-treatment, pilot screen (AID 601;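 active means viability loss from added drug above about 55%, and viability with drug at most 40%, in both replicates, limit read from the data, passing the limit was not always enough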); conditions: CellTiter-Glo, 72 h, at 10 µM; for differential viability (reversal): stronger effect = higher value
[7] = yeast transport mutant growth inhibition pilot in 384-well plates, post-Golgi transport modulator project (AID 636; in the data active means inhibition above about 31%); conditions: absorbance 615 nm, about 18 h, stronger effect = higher value
[8] = growth suppression of yeast trafficking mutant, preliminary HTS, modulators of trafficking downstream of Golgi apparatus project, 1536-format plate, OD 615 nm (AID 637; in the data active means inhibition above about 30%); conditions: yeast transport mutant growth, absorbance 615 nm, 18 h; stronger effect = higher value
[9] = S. cerevisiae growth inhibition in permissive medium (OD615), pilot counter-assay for S. cerevisiae lifespan shortening project, permissive growth control (AID 705;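 active means growth inhibition above 25% in both replicates, a cutoff set 3 SD above the mean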); conditions: OD615, 24 h, at 10 µM, stronger effect = higher value
[10] = S. cerevisiae growth inhibition in restrictive medium, OD615, pilot screen, restrictive growth control, yeast lifespan reduction project (AID 706;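 active means growth inhibition above a set limit, 3 SD over mean compound inhibition, in both replicates, cut at about 43% in these data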;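 further: modified DeaD lifespan yeast strain shifted to restrictive glucose medium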); conditions: OD615, 48 h, at 10 µM, stronger effect = higher value
[11] = doxorubicin toxicity protection in MRP-1 cells – H69AR cells, CellTiter-Glo, duplicate, MRP-1 activator project, pilot screen (AID 807;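 active means viability increase at or above a cutoff of the median across tested compounds plus 3 SD, cut at about 8.5% in these data, passing the limit was not always enough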;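 further: compound pretreatment 18-22 h then 72 h combined with doxorubicin; 0% = doxorubicin alone and 100% = vehicle without doxorubicin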); conditions: H69AR viability with doxorubicin, CellTiter-Glo luminescence; at 10 µM; stronger effect = higher value
[12] = viability of HCT116 without oncogenic beta-catenin – human colon tumor cells, pilot screen (AID 823;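 active means cell viability at or below a set limit in both duplicate runs, the limit being the all-compound median minus 4 SD, cut at about 23% in these data, passing the limit was not always enough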;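 further: 0% = wells killed by 20 µM Hyamine and 100% = untreated DMSO cell wells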); conditions: HCT116 beta-catenin knockout viability, CellTiter-Glo, 60 h; at 10 µM; stronger effect = lower value
[13] = viability of PTEN-null HCT116 cells – cell-based, HCT116 clonal line, CellTiter-Glo, pilot screen (AID 824;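 active means viability at or below 27.92% in each of two runs, the all-compound median minus 4 SD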;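 further: 0% = 20 µM Hyamine control and 100% = vehicle cell control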); conditions: HCT116 PTEN-deleted viability, 60 h, at 10 µM, stronger effect = lower value
[14] = RAM pathway blockade in budding yeast – dse1pr::URA3 reporter, 5-FOA selection, pilot screen (AID 869);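 further: 0% = DMSO wells with no growth and 100% = 10 µM 1-NA-PP1 with full growth; RAM network block rescues cells from 5-FOA so hits raise OD615 growth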; conditions: S. cerevisiae dse1pr::URA3 5-FOA growth, OD615, 2 d; at 10 µM; stronger effect = higher value; strain carries analog-sensitive mutant Cbk1 kinase
[15] = RAM signaling pathway blockade in yeast – S. cerevisiae, Pdr1DBD-CYC8 efflux-inhibited sensitized strain, primary screen (AID 1298;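 active means RAM network inhibition above 8.4% in each of two replicates, 3 SD over the compound average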;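 further: 0% = DMSO untreated cells without growth and 100% = 10 µM 1-NA-PP1 full growth; higher means more yeast growth rescued from 5-FOA killing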); conditions: S. cerevisiae cbk1-as DSE1-URA3 strain, 5-FOA growth OD615, 2 d; at 50 µM; stronger effect = higher value
[16] = H69AR cells + 2 uM doxorubicin, measured here: viability with 2 uM doxorubicin, stronger effect = lower value
[17] = H69AR cells, compound alone cytotoxicity

Structure (SMILES)	viability [1] [%]	Her2 level [2]	viability [3]	viability [4]	viability [5]	differential viability (reversal) ([6]; H69AR cells + 2 uM doxorubicin)	viability [6, 16] [%]	viability [6, 17] [%]	inhibition [7]	inhibition [8]	growth inhibition [9]	growth inhibition [10]	viability increase [11]	viability [12]	viability [13]	inhibition [14]	RAM network inhibition [15]
COc1ccc(OC)c(C2CC(=O)NC(SC)=C2C#N)c1 (stereo not given)	102	94% (inactive)	102% (inactive)	83.1% (inactive)	94.3% (inactive)	11.6% (inactive)	82.8	94.3	-5.33% (inactive)	-9.02% (inactive)	-11.4% (inactive)	-5.61% (inactive)	0.31% (inactive)	104% (inactive)	92.6% (inactive)	-0.015% (inactive)	2.19% (inactive)
Cc1ccc(-n2ncc3c(=O)[nH]c(SC(C)C)nc32)cc1	93	104% (inactive)	93% (inactive)	84.9% (inactive)	80.1% (inactive)	11.3% (inactive)	68.7	80.1	-4.4% (inactive)	-6% (inactive)	-3.77% (inactive)	-5.77% (inactive)	-3.9% (inactive)	98.4% (inactive)	87.4% (inactive)	3.35% (inactive)	4.11% (inactive)
CN(CCCNC(=O)c1cn(C)c2ccc(S(=O)(=O)N(C)C)cc2c1=O)c1ccccc1	85.5	90% (inactive)	85.5% (inactive)	98.3% (inactive)	87.7% (inactive)	17.1% (inactive)	70.6	87.7	0.38% (inactive)	-1% (inactive)	1.83% (inactive)	-0.125% (inactive)	-3.8% (inactive)	94.8% (inactive)	85% (inactive)	0.395% (inactive)	7.85% (inactive)
CCN1CCN(CCCNC(=O)c2cc3sccc3n2CC)CC1	96.5	120% (inactive)	96.5% (inactive)	99% (inactive)	89.4% (inactive)	-1.6% (inactive)	91	89.4	-0.27% (inactive)	3% (inactive)	-3.32% (inactive)	-3.54% (inactive)	-1.72% (inactive)	96.9% (inactive)	98.6% (inactive)	0.865% (inactive)	1.23% (inactive)
Cn1c(/C=N/n2cnnc2)nc2ccccc21	100	78% (inactive)	100% (inactive)	105% (inactive)	83.4% (inactive)	-14.4% (inactive)	97.8	83.4	-0.26% (inactive)	-5% (inactive)	-4.11% (inactive)	-2.04% (inactive)	-3.76% (inactive)	94% (inactive)	94.2% (inactive)	0.41% (inactive)	5.84% (inactive)
CC1CCN(C(=O)CSc2nc3c(cnn3-c3ccccc3)c(=O)[nH]2)CC1	82.5	92% (inactive)	82.5% (inactive)	72.1% (inactive)	72% (inactive)	7.54% (inactive)	64.4	72	-0.64% (inactive)	1.67% (inactive)	-6.1% (inactive)	-4.26% (inactive)	-3.8% (inactive)	98.3% (inactive)	91.1% (inactive)	1.47% (inactive)	6.5% (inactive)
CCOC(=O)C(CC)(CCC(=O)O)c1csc(N)n1 (stereo not given)	99	98.5% (inactive)	99% (inactive)	101% (inactive)	102% (inactive)	7.83% (inactive)	94.2	102	-8.4% (inactive)	-2.74% (inactive)	-4.72% (inactive)	-9.94% (inactive)	-1.31% (inactive)	96.8% (inactive)	98.3% (inactive)	0.94% (inactive)	-1.93% (inactive)
O=C(NCCSc1c[nH]c2ccccc12)c1ccco1	112	93.5% (inactive)	112% (inactive)	64.5% (inactive)	65.1% (inactive)	-25.6% (inactive)	90.6	65.1	-4.8% (inactive)	0% (inactive)	-5% (inactive)	-2.81% (inactive)	-6.06% (inactive)	102% (inactive)	91.6% (inactive)	1.83% (inactive)	0.88% (inactive)
O=C1c2ccccc2C(Nc2ccc(F)c(Cl)c2)N1Cc1ccco1 (stereo not given)	92	99% (inactive)	92% (inactive)	58.4% (inactive)	74% (inactive)	-0.96% (inactive)	75	74	-1.6% (inactive)	3.83% (inactive)	-5.7% (inactive)	-1.3% (inactive)	-4.57% (inactive)	72.8% (inactive)	77.1% (inactive)	1.6% (inactive)	7.74% (inactive)
COc1ccc(NC(=O)CSc2nnc(Cc3cccn3C)n2-c2ccc(F)cc2)cc1	96	112% (inactive)	96% (inactive)	94.4% (inactive)	94.8% (inactive)	-14.7% (inactive)	110	94.8	-2.27% (inactive)	-6.5% (inactive)	4.66% (inactive)	11.6% (inactive)	-2.27% (inactive)	88.8% (inactive)	86% (inactive)	2.56% (inactive)	8.6% (inactive)
